# Most compounds without a hit are left out; they make up all but 13% or so of the library.
# Pf growth 48h: P. falciparum growth inhibition at 48 hours (one generation) | hit rate 5.9% among 310,000 | Potency, µM (titrated, usually from 28.7 µM), most hits filed as inhibitors | P. falciparum luciferase growth in erythrocytes, 48 h
#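 Luciferase-expressing parasites in RBCs, 2% Hct / 0.1% parasitemia final; RPMI 1640 + 0.5% Albumax; 37 C, 5% CO2, one generation; luminescence read-out, lower signal = inhibition.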
# Pf growth 96h: inhibits malaria parasite growth, 96 h; P. falciparum luciferase reporter growth, 96 h; Potency, µM (highest dose often 28.7 µM), actives largely listed as inhibitors; hit rate 6.9% among 320,000
#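 Compounds incubated with erythrocytes infected by luciferase-expressing P. falciparum (2% hematocrit, 0.05% parasitemia final) for 96 hours, 37 C in 5% CO2. Growth inhibition scored as decreased luciferase luminescence.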
# HCV inhibitor: blocks hepatitis C virus. Potency, µM (titrated, usually from 41.8 µM), hits mostly inhibitors. Huh7.5.1 HCVcc-Cre infection, luciferase reporter, 44 h. AID 651820. hit rate 3.4% among 340,000
#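 Luciferase read-out (15 sec integration) after a 15 min room-temperature substrate step quantifies HCVcc-Cre infection. Cells, 1,000 per well, had compound added 4 h post-plating, then virus at ~0.5 moi, and were cultured 44 h.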
# HCMV antiviral: human cytomegalovirus inhibition; HFF cells, HCMV-luciferase reporter, 72 h; active compounds read low; activity change, negative = inhibition, % at 57.5 µM; hit rate 4.5% among 410,000; AID 1259415; in the data active means activity change below about -60%; inconclusive means no clear call, values can overlap the other calls; inactive means above about -39%
#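 Compounds were evaluated in HFFs infected with an HCMV luciferase reporter virus (MOI 1 PFU/cell). Luciferase in lysates collected 72 h post infection served as the replication measure.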
# A number is an active result; . = inactive; ? = inconclusive; / = no result shown; ! = not active in a repeat; [ ] = dose if it differs, or a comment. Unless noted, the call rests on the fitted dose curve; in most records, active means well fitted inhibition curve with a large enough effect; inconclusive means small, poorly fitted or top-dose-only effect, or another doubt; inactive means no such curve, though single readings can be large or run the other way.
SMILES,Pf growth 48h,Pf growth 96h,HCV inhibitor,HCMV antiviral
COc1cc(OC)c(NC(=O)c2c(C)oc3ncn(C)c(=O)c23)cc1Cl,/,/,/,.
COc1ccc(NC(=O)CSc2nc3[nH]c(=O)cc(O)c3s2)c(OC)c1,10µM,.,.,.
COc1ccc(-n2ncc3c(N4CCCCC4)ncnc32)cc1,.,.,?,/
N#Cc1c(-c2ccc(Cl)cc2)ccnc1N1CCOCC1,?,4.7µM,.,?
Cc1ccc(S(=O)(=O)N2CC(O)CC2C(=O)OCc2nc3sc(C)c(C)c3c(=O)[nH]2)cc1 (centres undefined),12µM,13µM,.,.
Cn1cnc(S(=O)(=O)N2CCCC(C(=O)NCc3ccccc3Cl)C2)c1 (centres undefined),/,/,/,.
CCOC(=O)c1cc(OC(=O)c2ccc(C)cc2)n(-c2ccccc2)n1,/,/,/,.
CCCCNc1nc2c(S(=O)(=O)c3ccc(Br)cc3)nnn2c2ccsc12,/,/,/,.
O=C(NCCCN1CCN(c2ccccc2F)CC1)c1nnc(Cc2ccc(Cl)cc2Cl)o1,/,/,/,.
CNC(=O)C1CCC(Cn2c(=O)c3sccc3n(CC(=O)NCc3ccccc3)c2=O)CC1 (centres undefined),/,/,/,.
CCCCCCCCOC(=O)c1c(CSC(=N)N)n(C)c2cc(Br)c(OC(C)=O)cc12,?,10.4µM,11.2µM,-91.7
Cc1ccc2nc(NC(=O)CSc3nccn3Cc3ccccc3)sc2c1,/,/,/,.
Cc1ccc(CN2C(=O)C3(c4ccccc42)N(c2cccc(C(F)(F)F)c2)C(=O)CS3(=O)=O)cc1 (centres undefined),/,/,/,.
COc1ccc(-c2csc(Nc3ccc(S(=O)(=O)Nc4cc(OC)nc(OC)n4)cc3)n2)cc1,.,15µM,.,.
CCOc1ccc(CNC(=O)CCn2c(=O)c3cccn3c3ccc(F)cc32)cc1,/,/,/,.
Cc1nn(-c2ccccc2)c2c1N(CC(=O)N1CCN(c3ccc(F)cc3)CC1)C(=O)CS2,/,/,/,.
O=C(Nc1ccc(C(=O)N2CCCCC2)cc1)c1ccc(Br)cc1,?,4.15µM,.,.
CC(Nc1nc(-c2ccc(Cl)cc2)cs1)c1nc2cc(Cl)c(N3CCCCC3)cc2n1CCOCCO (centres undefined),/,/,?,.
Cc1ccc(OCc2nnc(SCc3ccc(C#N)cc3)n2-c2ccc(C)cc2)cc1,13µM,/,?,.
Cc1cc(C[n+]2ccsc2N)c2ncccc2c1,.,?,.,.
Cc1cc(=O)c2cc(C(=O)Nc3ccc(F)cc3)ccc2[nH]1,/,/,/,.
Cc1nn(Cc2ccccc2)c(C)c1NC(=O)CSc1n[nH]c(C)c1[N+](=O)[O-],?,.,.,.
O=C(CN1CCCCC1)N1c2ccccc2Oc2ccccc21,.,?,.,.
O=C1CS(=O)(=O)C2(C(=O)N(Cc3ccc(F)cc3)c3ccccc32)N1c1cccc(C(F)(F)F)c1 (centres undefined),/,/,/,-76.7
COc1ccc(NC(=O)CN2C(=O)N(C)Cc3ccccc32)c(C)c1,.[5.75 µM],14.7µM,.,?
SMILES,Pf growth 48h,Pf growth 96h,HCV inhibitor,HCMV antiviral
CCn1ccc2cc(S(=O)(=O)N3CCC(C(=O)NCc4cccc(Cl)c4)CC3)ccc21,/,/,/,.
CCOc1ccc(NC(=O)CSc2nc(-c3cccs3)cc(C(F)(F)F)n2)c([N+](=O)[O-])c1,.,.,.,-100.9
CN1C2C=C3C(C#N)=C(N)C(C#N)(C#N)[C@@H](c4cccc(F)c4)[C@@H]3C1CC2 (some centres undefined),?,0.66µM,.,.
CCCNC(=O)CSc1nc(-c2cccs2)cc(C(F)(F)F)n1,.,8.28µM,3.98µM,.
Cc1ccc(NC(=O)CSc2nc3c(c(=O)[nH]2)CCC3)cc1Cl,/,/,/,.
O=C(NC1CC(=O)N(c2ccc3c(c2)OCCO3)C1)c1c(F)cccc1Cl (centres undefined),/,/,/,.
CCOc1ccccc1CNC(=O)c1cccc(NC(=O)c2nsc3ccccc23)c1,/,/,/,.
Cc1ccc(C(=O)OCn2nnc3ccccc3c2=O)cc1[N+](=O)[O-],.,2.62µM,.,.
CCOC(=O)c1[nH]c(CSc2nnnn2-c2ccccc2C)c(C(=O)OCC)c1C,10µM,?,?,.
CCCCN(CCCNC(=O)c1ccc2c(c1)NC(=O)CN2C)c1ccccc1,/,/,/,-98.3
CCN(C(=O)C(C)N1C(=O)/C(=C/c2cccs2)SC1=S)C1CCS(=O)(=O)C1 (centres undefined),?,?,.,-63
CC(C)n1cnc(S(=O)(=O)N2CCCC(C(=O)NCc3ccccc3Cl)C2)c1 (centres undefined),/,/,/,.

# Screening data deposited in PubChem BioAssay by National Center for Advancing Translational Sciences (NCATS).
